Consider 13 molecules from PubChem BioAssay (Tox21).

The nature of assay [1]: qHTS assay for small molecules that induce genotoxicity in human embryonic kidney cells expressing luciferase-tagged ATAD5 (AID 651632). Note: nearly all actives have a fitted effect of over 15% in size. Put shortly:
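HEK293T cells carrying luciferase-tagged ATAD5 were given compound or DMSO vehicle and incubated 16 hr at 37C, 5% CO2. Luciferase activity was read after 30 min at room temperature with Amplite; a rise signals genotoxic stress.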
(In general: qHTS replaces the single test concentration by a dilution series.)

Assay [2] can be described thus: qHTS assay for small molecules that induce genotoxicity in human embryonic kidney cells expressing luciferase-tagged ATAD5 - cell viability (AID 651634; calls by dose curve; note: nearly all actives have a fitted effect of over 25% in size; note: potency is the fitted concentration of half-maximal effect). The gist of the method: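 HEK293T cells carrying luciferase-tagged ATAD5, 2,000 cells/well, exposed to compound for 15.5 hr at 37C. Viability read as live-cell protease activity by CellTiter-Fluor fluorescence after 30 min at 37C.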

Assay [3] can be described thus: qHTS assay for small molecule disruptors of the mitochondrial membrane potential - cell viability (AID 720634; calls by dose curve;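 note: human HepG2 liver cancer cells; series mostly up to about 83 µM; nearly all actives have a fitted effect of over 20% in size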). The gist of the method: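 HepG2 cells, 2,000 per well, attached overnight, then treated 1 hr at 37 C, 5% CO2. Viability read as ATP by CellTiter-Glo luminescence after 30 min at room temperature. Read in the same wells as the m-MPI membrane-potential dye assay.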

Assay [4] can be described thus: qHTS assay to test for compound auto fluorescence at 590 nm (red) in HepG2 cells (AID 720674). The gist of the method: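 We screened compounds on adherent HepG2 cells, incubating them for an hour at 37 C in 5% CO2 before reading emission at 590 nm under 540 nm excitation; values reflect equivalence to Rose Bengal sodium fluorescence.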
The nature of assay [5]: qHTS assay to test for compound auto fluorescence at 535 nm (green) in HepG2 cells (AID 720675).
The nature of assay [6]: qHTS assay to test for compound auto fluorescence at 460 nm (blue) in HEK293 cells (AID 720678). Put shortly: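 HEK293 cells (2,000 per well, medium with 10% dialyzed FBS) attached for 4-5 hr at 37C, then received compound and stood overnight at 37C, 5% CO2. Blue fluorescence was read at Ex/Em 405/460 nm and expressed relative to triamterene.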
Assay [7] can be described thus: qHTS assay to test for compound auto fluorescence at 590 nm (red) in HEK293 cells (AID 720679). The gist of the method:
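HEK293 cells (2,000/well, medium with 10% dialyzed FBS) attached for 4-5 hr at 37C, received 23 nL compound and were incubated overnight at 37C, 5% CO2. Red fluorescence was then read at 540/590nm Ex/Em, referenced to Rose Bengal sodium.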

A short description of assay [8]: qHTS assay to test for compound auto fluorescence at 535 nm (green) in HEK293 cells (AID 720680).
Assay [9] is described as follows: qHTS assay to test for compound auto fluorescence at 460 nm (blue) in HEK293 cell free culture (AID 720681). Put shortly:
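Blue fluorescence (Ex 405/Em 460 nm, triamterene-equivalent) was read immediately after pin transfer of compound or DMSO into medium (DMEM, 10% FBS) without cells.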

The nature of assay [10]: qHTS assay to test for compound auto fluorescence at 535 nm (green) in HEK293 cell free culture (AID 720682). Put shortly: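 Cell-free medium (DMEM, 10% FBS) receives compound or DMSO by pintool. Plate read directly at Ex 485/Em 535 nm. Signal converted to fluorescein equivalency.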
Assay [11] is described as follows: qHTS assay to test for compound auto fluorescence at 590 nm (red) in HEK293 cell free culture (AID 720683). The gist of the method: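 Red-channel autofluorescence of compounds in culture medium (DMEM, 10% FBS), no cells, measured at 540/590 nm. Rose Bengal sodium is the reference fluorophore for equivalence.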
Assay [12] is described as follows: qHTS assay to test for compound auto fluorescence at 590 nm (red) in HepG2 cell free culture (AID 720684). Put shortly: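 Plate contents were MEM with 10% FBS plus test compound or DMSO, no cells. Fluorescence was recorded with 540 nm excitation and 590 nm emission.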
Assay [13] is described as follows: qHTS assay to test for compound auto fluorescence at 460 nm (blue) in HepG2 cell free culture (AID 720685). The gist of the method: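 Compound (23 nL) or DMSO pinned into cell-free MEM with 10% FBS; blue fluorescence read at 405/460 nm excitation/emission, expressed as auto-fluorescence equivalency to triamterene.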
The nature of assay [14]: qHTS assay to test for compound auto fluorescence at 535 nm (green) in HepG2 cell free culture (AID 720686).
Assay [15] in a line: qHTS assay to test for compound auto fluorescence at 460 nm (blue) in HepG2 cells (AID 720687). The gist of the method: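 Blue-channel autofluorescence (Ex/Em 405/460 nm, triamterene-equivalent) was measured after 1 hr compound exposure at 37 C, 5% CO2. Cells were HepG2, plated overnight at 37 C in MEM plus 10% FBS.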
Assay [16] concerns the target Glucocorticoid receptor (Homo sapiens) (UniProt P04150). The experiment in a line: qHTS assay to identify small molecule agonists of the glucocorticoid receptor (GR) signaling pathway (AID 720691; active = well fitted activation curve with a large enough effect in the signal ratio in the repeat runs, not every such curve was filed as active; the % refers to the signal ratio). Put shortly:
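GR-bla HeLa cells carrying a GRE-driven beta-lactamase reporter, exposed to compounds for 18 h at 37 C. Reporter activation read as fluorescence after 2 h with LiveBLAzer B/G FRET substrate at room temperature.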

Assay [17] can be described thus: qHTS assay for small molecule agonists of the p53 signaling pathway - cell viability (AID 651633; calls by dose curve;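 note: p53RE-bla HCT reporter cells with a stable beta-lactamase p53 reporter; series mostly up to about 83 µM; nearly all actives have a fitted effect of over 30% in size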). Put shortly:
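Viability counter-read: CellTiter-Glo luminescence (30 min, room temperature) in the same p53RE-bla plates. These plates had been exposed to compounds for 16 h at 37 C.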

Assay [18] addresses Glucocorticoid receptor (Homo sapiens) (UniProt P04150). The experiment in a line: qHTS assay to identify small molecule antagonists of the glucocorticoid receptor (GR) signaling pathway (AID 720692; active = well fitted inhibition curve with a large enough effect in the signal ratio in the repeat runs, not every such curve was filed as active; the % refers to the signal ratio). The gist of the method: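 GR-bla HeLa cells carrying a GRE-driven beta-lactamase reporter received compound after 4 h plating, then dexamethasone (5 nM final). After 18 h at 37C, the FRET substrate was loaded for 2 h at room temperature and fluorescence read.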

The nature of assay [19]: qHTS assay for small molecule disruptors of the mitochondrial membrane potential (AID 720635). Put shortly: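 Mitochondrial membrane potential tracked with Mito-MPS dye, red aggregates (ex 540/em 590 nm) against green monomers (ex 490/em 535 nm). Compound treatment 1 hr at 37C, dye 30 min in HepG2.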

SMILES strings stand for the structures. Unmarked numbers belong to inactive results. Records with an inconclusive call do not appear. The source made the active and inactive calls. Unless noted, calls come from the whole dose curve; as a rule, active = well fitted curve in the direction sought with a large enough effect in the repeat runs; inconclusive = weak or mixed curves; inactive = no such curve, though single readings can be large; an effect the other way counts as inactive or inconclusive.
% is set by controls: 0 for no effect and ±100 for the full control effect.

Chain of Glucocorticoid receptor (Homo sapiens) (P04150 whole entry, looked up): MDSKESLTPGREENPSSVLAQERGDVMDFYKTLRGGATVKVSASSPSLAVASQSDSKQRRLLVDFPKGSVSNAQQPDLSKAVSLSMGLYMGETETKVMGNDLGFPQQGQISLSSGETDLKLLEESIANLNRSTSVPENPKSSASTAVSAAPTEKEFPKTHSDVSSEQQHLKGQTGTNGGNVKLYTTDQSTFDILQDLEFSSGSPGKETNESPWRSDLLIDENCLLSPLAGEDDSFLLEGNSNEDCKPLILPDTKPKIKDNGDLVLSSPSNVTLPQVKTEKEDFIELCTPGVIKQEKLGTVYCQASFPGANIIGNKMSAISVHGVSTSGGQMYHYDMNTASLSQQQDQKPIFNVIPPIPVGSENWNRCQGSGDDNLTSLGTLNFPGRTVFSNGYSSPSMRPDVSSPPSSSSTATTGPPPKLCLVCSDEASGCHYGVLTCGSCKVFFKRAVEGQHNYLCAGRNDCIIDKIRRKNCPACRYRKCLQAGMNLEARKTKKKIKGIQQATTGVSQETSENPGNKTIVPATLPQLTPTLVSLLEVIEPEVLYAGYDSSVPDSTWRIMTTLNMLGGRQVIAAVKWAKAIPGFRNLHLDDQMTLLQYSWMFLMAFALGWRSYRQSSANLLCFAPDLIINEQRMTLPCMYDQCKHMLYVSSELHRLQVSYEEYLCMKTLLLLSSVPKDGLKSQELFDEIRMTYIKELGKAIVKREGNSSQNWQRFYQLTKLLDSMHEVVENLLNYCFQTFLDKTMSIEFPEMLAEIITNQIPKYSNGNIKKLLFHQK

Turning to `CC[C@@H](CO)NC(=O)[C@@H]1C=C2c3cccc4[nH]cc(c34)C[C@H]2N(C)C1`, the molecule was classed as inactive in assay [1], in assay [4], in [5], in [6], in [7] and in [8]. The result in assay [9], in assay [10], in assay [11], in assay [12], in assay [13] and in [14] was inactive. Further, the molecule was classed as inactive in assay [15]. Further, the Potency entry in [2], in assay [3] and in assay [16] was “inactive” each time.
Consider `O=P(O)(O)CN(CP(=O)(O)O)CP(=O)(O)O`, for which the call in assay [1] was inactive. For the same molecule, the Potency result in assay [17], in [3], in [16] and in assay [18] was “inactive” each time. Also, the fluorescence, % of fluorescein control was -0.0161% [at 18.6 µM] in assay [5] and 0.0644% [at 18.6 µM] in [14]. Further, the fluorescence, % of triamterene in [6] is 0.0178% [at 18.6 µM]. In addition, the fluorescence, % of fluorescent control in assay [7] was 0.149% [at 18.6 µM]; in [9], -0.0261% [at 18.6 µM]; in assay [11], 0.0352% [at 18.6 µM]; in [13] it was -0.13% [at 18.6 µM]; in assay [15] it was -0.044% [at 18.6 µM]. Moreover, the fluorescence, % of fluorescein in [8] is -0.175% [at 18.6 µM]. In [10], the activity change was -0.0587% [at 18.6 µM]. Further, the fluorescence, % of Rose Bengal in assay [12] was -0.0485% [at 18.6 µM].
Regarding `O=c1[nH]c2ccccc2o1`, the outcome in assay [1], in [4], in assay [5], in [6], in assay [7] and in assay [8] was inactive. For the same molecule, the call in assay [9], in assay [10], in assay [11], in [12], in assay [14] and in assay [15] was inactive. The Potency entry in [2], in assay [3], in [19] and in assay [16] was “inactive” each time.
As for `CN(C)C1CCCCC1`, the Potency result in assay [17], in assay [2], in assay [3], in assay [16] and in [18] was “inactive” in each case. The result in [4], in assay [6], in [7], in assay [8], in assay [9] and in assay [10] was inactive. For the same molecule, the molecule was classed as inactive in assay [11], in [12], in assay [13], in assay [14] and in assay [15].
On to `CCCC(C)C1(CC)C(=O)N=C(S)NC1=O` (centres undefined), for which the Potency result in [17], in assay [3], in assay [16] and in assay [18] was “inactive” throughout. Moreover, the molecule was classed as inactive in assay [4], in assay [6], in assay [7], in assay [8], in assay [9] and in assay [10]. Moreover, the call in assay [11], in assay [12], in assay [14] and in assay [15] was inactive.
Consider `COc1cc(CCN)cc(OC)c1OC`, for which the result in assay [1], in assay [5], in assay [6], in assay [7], in assay [8] and in [9] was inactive. The call in assay [10], in [11], in assay [12], in assay [13], in assay [14] and in [15] was inactive. In addition, the Potency result in [17], in assay [2], in assay [3], in assay [16] and in [18] was “inactive” throughout.
Consider `Cc1ccc(S(=O)(=O)N[C@@H](CCCCN)C(=O)CCl)cc1`, for which the Potency in assay [2] was 29.8 µM (active). The Potency entry in assay [3] and in assay [16] was “inactive” throughout. Besides, the outcome in assay [4], in assay [5], in assay [6], in [7], in assay [8] and in assay [9] was inactive. The result in assay [10], in assay [11], in [12], in [13], in assay [14] and in [15] was inactive.
For `BrCC1CO1` (centres undefined), the molecule was classed as inactive in assay [1], in assay [4], in assay [5], in assay [6], in assay [7] and in assay [8]. For the same molecule, the molecule was classed as inactive in assay [9], in assay [10], in assay [11], in [12], in assay [13] and in assay [14]. Also, the result in assay [15] was inactive. Moreover, the Potency entry in [17], in assay [2], in assay [16] and in assay [18] was “inactive” in each case.
Regarding `CCC(=O)c1ccc(Cl)cc1`, the outcome in [1], in assay [4], in assay [5], in [6], in assay [7] and in [8] was inactive. For the same molecule, the result in assay [9], in assay [10], in assay [11], in assay [12], in assay [13] and in assay [14] was inactive. Besides, in [15], the outcome was inactive. Further, the Potency entry in assay [2], in assay [3], in assay [16] and in [18] was “inactive” throughout.
Take `O=C(O)c1c(Cl)ccc2cc(Cl)cnc12`: the result in assay [1], in assay [6], in assay [7], in assay [8], in assay [9] and in assay [10] was inactive. Moreover, the result in [11], in [12], in [14] and in assay [15] was inactive. The Potency result in assay [2] and in assay [16] was “inactive” in each case.
Regarding `CON(C)C(=O)Nc1ccc(Br)c(Cl)c1`, the call in assay [1], in assay [4], in assay [6], in assay [7], in assay [9] and in [10] was inactive. Besides, the outcome in assay [11], in assay [12], in assay [13], in assay [14] and in [15] was inactive. The Potency entry in assay [17], in [2] and in [16] was “inactive” each time.
Regarding `C=CCN1CC[C@]23CCCC[C@H]2[C@H]1Cc1ccc(O)cc13`, the molecule was classed as inactive in assay [1], in assay [4], in [5], in assay [6], in assay [7] and in assay [8]. Further, the call in assay [9], in assay [10], in assay [11], in assay [12], in assay [13] and in assay [14] was inactive. In assay [15], the molecule was classed as inactive. The Potency entry in [17], in assay [2] and in assay [16] was “inactive” throughout.
In the case of `CCOP(=S)(OCC)SCCl`, the outcome in assay [1], in assay [4], in assay [5], in [6], in assay [7] and in assay [8] was inactive. The result in assay [9], in assay [10], in assay [11], in assay [12], in assay [13] and in assay [14] was inactive. The molecule was classed as inactive in assay [15]. In addition, the Potency result in assay [17], in [2], in assay [19], in assay [16] and in [18] was “inactive” each time.
